Compound activity as filed in PubChem.
BAZ2B block: blocks human BAZ2B; Q9UIF8; AlphaScreen BAZ2B-H3K14Ac peptide displacement; Potency, µM (highest dose often 114 µM), without a hit: at the highest dose activity change, negative = inhibition, most hits filed as inhibitors; hit rate 4.4% among 360,000; further: on the % scale 0 is the no-effect control and ±100 the full control effect; nearly all actives have a fitted effect of over 60% in size
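Compounds, titrated to a top concentration of 110 uM, were incubated 30 min at room temperature with preformed BAZ2B/acetyl-K14 H3 peptide complex (50 nM each). Proximity signal was measured by AlphaScreen after 20 min with beads.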
JMJD2A Tudor inh: JMJD2A Tudor domain (human) inhibition; O75164; AlphaScreen JMJD2A-Tudor / H3K4me3 peptide binding; Potency, µM (doses to about 114 µM), for inactives: at the top dose activity change, negative = inhibition, most hits filed as inhibitors; hit rate 4.4% among 390,000; further: on the % scale 0 is the no-effect control and ±100 the full control effect; nearly all actives have a fitted effect of over 50% in size
HP1b chromo inh: HP1-beta chromodomain-methylated histone interaction inhibition; Potency, µM (highest dose often 114 µM), for the others: at the highest dose activity change, negative = inhibition, usual class: inhibitors; P83916; hit rate 0.56% among 390,000; AlphaScreen HP1-beta / biotin-H3K9me3 peptide binding; further: nearly all actives have a fitted effect of over 70% in size
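AlphaScreen: HP1-beta (50 nM) preformed 30 min with biotin-H3(1-18)K9me3 peptide (50 nM) in PBS pH 7.4, 0.01% Tween-20. Compound added for 30 min at RT, then streptavidin donor/nickel chelate acceptor beads (10 ug/mL) for 30 min.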
Sfp inh: inhibitors of Bacillus subtilis Sfp phosphopantetheinyl transferase; hit rate 3.5% among 310,000; Biochemical Sfp PPTase activity, qHTS; Q9F4F7; Potency, µM, without a hit: largest response in the series, negative = inhibition, actives largely listed as inhibitors;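 further: the enzyme is Sfp with the accession as filed and its product quenches rhodamine fluorescence; 0% = enzyme reaction without inhibitor and -100% = no enzyme wells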
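Reaction rates are the 30-min fluorescence difference (ex 525, em 598 nm) in wells containing 15 nM Sfp, 5 uM rhodamine-CoA and 12.5 uM BHQ-2-YbbR at pH 7.6 with 10 mM MgCl2.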
G9a inh: blocks human histone lysine methyltransferase G9a; Q96KQ7; G9a H3K9 monomethylation, AlphaScreen, 2 h; Potency, µM (top dose mostly 102 µM), inactives show top-dose activity, negative = inhibition, most hits filed as inhibitors; hit rate 8.8% among 350,000; AID 504332; further: on the % scale 0 is the no-effect control and ±100 the full control effect; nearly all actives have a fitted effect of over 75% in size
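G9a (20 nM) preincubated 15 min RT with compounds, then 500 nM biotinylated H3K9 peptide and 20 uM SAM added; 2 h RT reaction. Monomethyl-H3K9 product detected by AlphaScreen with anti-H3K9me1 antibody, streptavidin donor and anti-rabbit IgG acceptor beads.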
L3MBTL1 block: inhibitors of human L3MBTL1; Q9Y468; AlphaScreen L3MBTL1–H3K9me1 peptide binding; Potency, µM (series often up to 57.1 µM), for the others: top-dose activity, negative = inhibition, hits mostly inhibitors; hit rate 0.66% among 230,000; AID 485360; further: on the % scale 0 is the no-effect control and ±100 the full control effect; nearly all actives have a fitted effect of over 60% in size
Target sequence (Q9Y468 whole entry, looked up): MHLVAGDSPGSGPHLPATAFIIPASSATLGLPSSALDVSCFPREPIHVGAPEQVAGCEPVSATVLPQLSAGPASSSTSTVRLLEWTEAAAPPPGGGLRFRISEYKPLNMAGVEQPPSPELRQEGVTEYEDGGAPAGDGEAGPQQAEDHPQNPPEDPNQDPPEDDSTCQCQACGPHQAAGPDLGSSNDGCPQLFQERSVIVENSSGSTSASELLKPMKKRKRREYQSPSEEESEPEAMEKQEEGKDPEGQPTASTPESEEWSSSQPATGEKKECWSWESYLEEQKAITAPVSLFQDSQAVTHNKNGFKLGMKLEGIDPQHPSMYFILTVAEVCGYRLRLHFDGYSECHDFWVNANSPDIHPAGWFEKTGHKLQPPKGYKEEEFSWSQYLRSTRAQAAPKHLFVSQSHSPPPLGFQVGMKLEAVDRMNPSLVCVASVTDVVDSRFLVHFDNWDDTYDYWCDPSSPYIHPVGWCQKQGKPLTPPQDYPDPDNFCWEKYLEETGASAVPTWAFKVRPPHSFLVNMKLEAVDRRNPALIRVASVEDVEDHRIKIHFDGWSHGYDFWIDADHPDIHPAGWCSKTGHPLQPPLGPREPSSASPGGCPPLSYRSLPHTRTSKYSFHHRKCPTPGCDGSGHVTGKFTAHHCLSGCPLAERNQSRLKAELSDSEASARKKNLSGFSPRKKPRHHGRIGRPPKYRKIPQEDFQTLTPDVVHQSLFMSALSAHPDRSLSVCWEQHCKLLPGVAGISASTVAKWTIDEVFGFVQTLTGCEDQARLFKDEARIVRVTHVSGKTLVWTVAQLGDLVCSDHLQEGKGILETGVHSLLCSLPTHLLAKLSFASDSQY
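Read-out is AlphaScreen signal from streptavidin donor and nickel chelate acceptor beads (10 ug/mL final each) bridging L3MBTL1 (50 nM) and biotinylated K9-monomethylated H3(1-15) peptide (75 nM), after 30 min compound exposure at room temperature.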
The depositor's hits bear a star; ? = inconclusive; / = no result given; [ ] = another dose, or the depositor's remark. In the library only some 12% were active in any assay of this set; here they are far more common. The call rests on the fitted dose curve; in most records, active means well fitted curve in the direction sought with a large enough effect; inconclusive means small, poorly fitted or top-dose-only effect, or another doubt; inactive means no such curve, though single readings can be large; an effect the other way counts as inactive or inconclusive. Potency means the concentration at half of the fitted maximal effect.

SMILES	BAZ2B block	JMJD2A Tudor inh	HP1b chromo inh	Sfp inh	G9a inh	L3MBTL1 block
COc1ccc(COCC(O)CN2CCC(CN3C(=O)c4cccc5cccc(c45)C3=O)CC2)cc1OC (stereo unspecified)	-38%	-20%	7%	-5%	79µM*	-4%
CC(=O)N1N=C(c2ccc([N+](=O)[O-])cc2)CC1c1ccccc1Cl (stereo unspecified)	?	?	?	-5%	50µM*	-18%
Cc1ccc2nc(N(CCCN(C)C)C(=O)COc3ccc(Cl)cc3)sc2c1	/	-29%	30%	89µM*	?	/
Cc1cc(C)c(C)c(S(=O)(=O)N2CCN(S(=O)(=O)c3ccc4c(c3)OCCO4)CC2)c1C	/	-32%	/	/	/	/
COC(=O)CCC(=O)Nc1ccc(N=Nc2ccccc2)cc1	40µM*	?	6%	-40%	10µM*	-13%
CCCCNc1nc2sc3c(c2c(=O)n1-c1cccc(Cl)c1)CCN(C)C3	-16%	-19%	-3%	14%	?	-25%
CC1CN(C(=O)N2c3ccccc3Sc3ccccc32)CC(C)O1 (stereo unspecified)	89µM*	-13%	16%	-20%	-42%[59 µM]	-9%
Cc1ccc(SCC(=O)n2nc(C)cc2C)cc1	-4%	-15%	20%	9%	-2%[59 µM]	5%
CCN(CC(=O)Nc1c(F)cccc1F)C(=O)c1cccc(S(=O)(=O)N2CCc3ccccc3C2)c1	6%	-14%	3%	/	26%[0.501 µM]	-3%
Cc1ccccc1-n1c(-c2ccc(Cl)cc2)cnc1SCC(=O)NC1CCS(=O)(=O)C1 (stereo unspecified)	50µM*	?	-29%	-8%	8.9µM*	-3%
Cc1ccc(S(=O)(=O)C(C#N)c2nc3ccccc3nc2N2CCCCC2)cc1 (stereo unspecified)	6%	/	/	4%	45µM*	-2%
COC(=O)C/C=C\[C@@H](C)[C@@H](/C=N\O[C@@H]1O[C@H](COC(C)=O)[C@@H](OC(C)=O)[C@H](OC(C)=O)[C@H]1OC(C)=O)NS(=O)(=O)c1ccc(C)cc1	/	/	/	0%	/	/
CC(=O)/C=C1/C(=O)Nc2ccccc21	1%	-26%	16%	50µM*	11µM*	/
COc1ccccc1N1CCN(CCN(C(=O)c2ccc(I)cc2)c2ccccn2)CC1	/	/	/	/	21µM*	/
COc1ccc(NC(=S)N2CCN(C(=O)c3ccco3)CC2)cc1	2%	-9%	9%	-1%	26%	/
Cc1c(/C(O)=C2\C(=O)C(=O)N(CCN(C)C)C2c2cccs2)cnn1-c1ccccc1 (stereo unspecified)	-24%	-7%[11.4 µM]	9%	-13%	20µM*	-3%
Cc1cc(C2N=C(N)Nc3nc4ccccc4n32)c(C)n1-c1ccccc1Cl (stereo unspecified)	?	?	-6%	2.8µM*	?	?
O=C(NCCc1ccc2c(c1)OCCO2)c1ccccc1F	-3%	-1%	20%	5%	2%[59 µM]	2%
CN(C)c1ccc(/C=N/NC(=O)c2nnn(-c3nonc3N)c2COc2ccc(F)cc2)cc1	-31%	-13%	24%	-2%	/	/
O=C(Cc1cccs1)NNC(=S)NC(=O)c1ccc(F)c(F)c1	4%	-2%	16%	-27%	?	15%
O=C(NC(=S)N1CCCCCC1)c1ccccc1	?	-16%	37%	2%	/	/
CC1(C)CC(N2CCCC2)=CC(=[N+]2CCCCC2)C1	-24%	-11%	-14%	-19%	?	-7%
COc1ccc(-c2nc3ccccc3c(=O)n2Cc2ccco2)cc1COc1ccc(NC(C)=O)cc1	/	-21%	/	/	/	/
O=C(CSc1ncn(-c2ccccc2)n1)Nc1nc(-c2ccccc2)cs1	-4%	-7%	32%	-17%	-3%[59 µM]	6%
COCCNCCCCOc1ccc(C)cc1[N+](=O)[O-]	56µM*	2.8µM*	-21%	-2%	?	-7%
SMILES	BAZ2B block	JMJD2A Tudor inh	HP1b chromo inh	Sfp inh	G9a inh	L3MBTL1 block
O=C(O)CN1C(=O)C2C3CC(C2C1=O)C1C(c2ccc(F)cc2)c2sc(=O)[nH]c2SC31 (stereo unspecified)	2%	-13%	14%	45µM*	45µM*	/
COc1ccccc1N1CCN(CCOc2c(OC)cccc2OC)CC1	-12%	-2%[57.1 µM]	13%	6%	40µM*	/
COc1ccc(N2CC(C(=O)N/N=C/c3cc([N+](=O)[O-])ccc3O)CC2=O)cc1 (stereo unspecified)	35µM*	79µM*	47%	26%	-37%	/
CC(C)(Oc1ccc(Cl)cc1)C(=O)NC1CC1	-4%	-9%	0%	/	-34%	0%
COC(=O)[C@@]1(Cc2ccc(OC)cc2)[C@H]2c3cc(C(=O)N(C)C)n(CCc4ccc(O)c(OC)c4)c3C[C@H]2CN1C(=O)c1ccccc1	/	/	/	21%	/	/
COc1ccc(-n2nc3c(N4CCCC(C(=O)NCCc5ccc(C)cc5)C4)nnc(C)c3c2C)cc1 (stereo unspecified)	?	?	4%	/	?	/
COc1ccc(CCN2C(=O)c3ccccc3C2(O)c2ncc[nH]2)cc1OC (stereo unspecified)	?	-6%[11.4 µM]	-20%	?	22µM*	10%
CCOc1cc(N2CCOCC2)c(OCC)cc1NC(=O)CCS(=O)(=O)c1ccc(Cl)cc1	/	-32%	-17%	-16%	22µM*	0%
Cc1ccc2nc(N(CCCN(C)C)C(=O)c3cc(-c4cccs4)nc4ccccc34)sc2c1	25µM*	14µM*	?	79µM*	40µM*	/
C=CCN1CCN(C(c2ccc(OC)c(OC)c2)c2nnnn2C(C)(C)C)CC1 (stereo unspecified)	79µM*	0%	50%	79µM*	50µM*	-2%
CCOC(=O)c1ccc2ncc(C(=O)OCC)c(Nc3ccc(N4CCOCC4)cc3)c2c1	14µM*	40µM*	?	50µM*	?	?
